Screening data as filed in PubChem BioAssay.
ABHD5 PLIN5 PPI: inhibitors of human ABHD5-perilipin-5 interaction; Split G. princeps luciferase complementation, luminescence, 4 h; inhibition, % at 4 µM; 0.78% of 360,000 active; AID 602281;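 active = inhibition above the mean inhibition across every tested compound plus 3 SD, cut at about 22% in these data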
PRMT1 FP inh: PRMT1 (human) inhibition, primary screen; recombinant PRMT1, activity-based probe fluorescence polarization; inhibition, % at 2.79 µM; 1.3% of 370,000 active; AID 652257;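 active = inhibition above about 21% made by adding two undisclosed values, limit read from the data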
NOD2-RIPK2 inh: blocks binding of human NOD2 to RIPK2. CHO BLA complementation NOD2-RIPK2, CCF4 ratio. O43353. 0.38% of 360,000 active. AID 624267. inhibition, % at 4.98 µM; in the data active = inhibition above about 21%
TLR9-MyD88 block: TLR9-MyD88 interaction inhibition | Q9NR96+Q99836 | CHO BLA complementation TLR9-MyD88, CCF4 FRET ratio | inhibition, % at 4.98 µM | 0.21% of 340,000 active;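 active = inhibition above the mean over all tested compounds plus 3 SD, cut at about 21% in these data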
Target sequence (Q99836 whole entry, looked up): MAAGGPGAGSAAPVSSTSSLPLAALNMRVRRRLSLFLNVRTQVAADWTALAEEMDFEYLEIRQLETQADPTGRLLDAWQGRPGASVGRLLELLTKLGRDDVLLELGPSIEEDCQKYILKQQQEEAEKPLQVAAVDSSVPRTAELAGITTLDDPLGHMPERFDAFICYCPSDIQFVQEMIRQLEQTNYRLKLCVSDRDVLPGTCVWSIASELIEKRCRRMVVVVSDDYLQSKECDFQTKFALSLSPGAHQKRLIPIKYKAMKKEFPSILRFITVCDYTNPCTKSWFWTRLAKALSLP
Target sequence (Q9NR96 whole entry, looked up): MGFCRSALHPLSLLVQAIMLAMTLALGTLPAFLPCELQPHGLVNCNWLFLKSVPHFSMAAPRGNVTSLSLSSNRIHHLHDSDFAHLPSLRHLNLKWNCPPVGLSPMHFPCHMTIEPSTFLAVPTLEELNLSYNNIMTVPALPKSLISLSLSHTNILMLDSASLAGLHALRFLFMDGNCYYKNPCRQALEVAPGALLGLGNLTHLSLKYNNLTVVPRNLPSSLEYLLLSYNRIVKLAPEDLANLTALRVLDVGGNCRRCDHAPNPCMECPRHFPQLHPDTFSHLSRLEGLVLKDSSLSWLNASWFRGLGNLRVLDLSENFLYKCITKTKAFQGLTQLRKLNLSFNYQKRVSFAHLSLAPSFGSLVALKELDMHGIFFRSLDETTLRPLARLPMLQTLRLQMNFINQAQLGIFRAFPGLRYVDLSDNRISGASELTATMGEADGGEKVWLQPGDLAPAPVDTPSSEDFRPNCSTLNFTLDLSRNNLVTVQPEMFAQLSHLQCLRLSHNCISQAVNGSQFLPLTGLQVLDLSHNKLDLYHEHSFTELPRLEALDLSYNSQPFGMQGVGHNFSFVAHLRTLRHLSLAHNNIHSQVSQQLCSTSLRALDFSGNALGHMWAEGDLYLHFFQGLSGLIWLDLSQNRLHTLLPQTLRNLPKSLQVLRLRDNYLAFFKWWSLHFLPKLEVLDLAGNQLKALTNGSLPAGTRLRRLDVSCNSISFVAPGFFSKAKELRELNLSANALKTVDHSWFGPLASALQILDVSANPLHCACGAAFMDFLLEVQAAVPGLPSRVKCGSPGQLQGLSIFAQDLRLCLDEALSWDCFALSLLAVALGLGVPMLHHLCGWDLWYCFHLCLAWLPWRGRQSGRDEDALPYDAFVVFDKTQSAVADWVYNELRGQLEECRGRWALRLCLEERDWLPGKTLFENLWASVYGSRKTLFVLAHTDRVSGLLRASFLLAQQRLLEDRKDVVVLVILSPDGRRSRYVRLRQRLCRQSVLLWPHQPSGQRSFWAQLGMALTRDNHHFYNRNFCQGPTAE
rCAG RNA binder: r(CAG) repeat RNA binding; TO-PRO-1 dye displacement fluorescence; inhibition, % at 3 µM; 1.3% of 370,000 active;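 active = inhibition above the plate cutoff, the mean of all test compounds on that plate plus 3 SD, cut at about 35% in these data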;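 note: higher means more dye released from RNA so lower well fluorescence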
TLR4 MyD88 comp: blocks binding of human TLR4 to MyD88; HeLa CL3-4 TLR4/MyD88 BLA complementation, FRET ratio; inhibition, % at 8.4 µM; 0.18% of 200,000 active; AID 861; in the data active = inhibition above about 25%
PRMT1 confirm: PRMT1 (human) inhibition, FP confirmation. shares compounds with PRMT1 FP inh. recombinant His-PRMT1, activity-based probe fluorescence polarization. inhibition, % at 2.79 µM. 42% of 3,300 active;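 active = mean inhibition across replicates above the hit cutoff derived for the earlier primary screen, cut at about 22% in these data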
Of the large screens only hits and unclear results are named; the others gave an inactive call (follow-up assays come after a bar, where shown); ! = a repeat was not active. In the library only some 3.3% were active in any assay of this set; here they are far more common.

COCCCn1c(SCC(=O)N2CCOCC2)nc2cc(Cl)ccc2c1=O	none (no result: TLR4 MyD88 comp)
CC(/C=N/n1c(COc2ccccc2)n[nH]c1=S)=C\c1ccccc1	PRMT1 FP inh 27, rCAG RNA binder 41 | PRMT1 confirm inactive
O=[N+]([O-])c1cc2c(cc1Br)-c1ccccc1C2	PRMT1 FP inh 38 (no result: TLR4 MyD88 comp) | PRMT1 confirm inactive
CC(C)CC(N)c1csc(NC(=O)c2cc(C(C)(C)C)nn2Cc2ccccc2)n1 (stereo not given)	none (no result: TLR9-MyD88 block, TLR4 MyD88 comp)
Cc1ccc(-c2nc3cc(C)c(Br)c(C)n3c2Cc2cccc(Cl)c2)cc1	none (no result: PRMT1 FP inh, TLR9-MyD88 block, rCAG RNA binder, TLR4 MyD88 comp)
CN1CCC2(CC1)C1CN(C)CC=C1C(C#N)=C(N)C2(C#N)C#N (stereo not given)	PRMT1 FP inh 40 | PRMT1 confirm 22!
Cc1ccc(NC(=O)CSc2nnc(-c3ccoc3C)n2CCCN(C)C)cc1Cl	none (no result: TLR4 MyD88 comp)
Cc1ccc(/C=C2\CCCC3=C2NC(=S)NC3c2ccc(C)cc2)cc1 (stereo not given)	PRMT1 FP inh 45 | PRMT1 confirm 35
O=C1NC(c2ccco2)Nc2sc3c(c21)CCN(Cc1ccccc1)C3 (stereo not given)	PRMT1 FP inh 31 | PRMT1 confirm inactive
CCOC(=O)C1=C(C)NC(=S)NC1c1ccc(OCC(=O)N2CCCCCC2)c(OC)c1 (stereo not given)	none (no result: TLR4 MyD88 comp)
CN1c2ccccc2Sc2cc(N)ccc21	PRMT1 FP inh 29 (no result: TLR4 MyD88 comp) | PRMT1 confirm inactive
O=C1CCCC(=NCc2ccco2)C1	none
O=C(CCNc1ccc(F)cc1)c1cc2ccccc2o1	PRMT1 FP inh 49 | PRMT1 confirm 42
COc1cc(-c2nc3cccc(C)n3c2NCC2CCCO2)ccc1O (stereo not given)	none
O=C1CC(N2CCN(c3ccc(O)cc3)CC2)C(=O)N1c1ccc2c(c1)OCO2 (stereo not given)	PRMT1 FP inh 39 | PRMT1 confirm inactive
CCC(C)c1c(O)nc(SCC(=O)c2ccccc2)[nH]c1=O (stereo not given)	PRMT1 FP inh 52 | PRMT1 confirm 52
Cc1c(Cc2ccc3c(c2)OCO3)sc(NC(=O)C2CC2)c1C(N)=O	PRMT1 FP inh 30 (no result: TLR4 MyD88 comp) | PRMT1 confirm inactive
CCOC(=O)c1c(-c2ccc(C)o2)csc1NC(=S)NC(=O)c1ccccc1Br	PRMT1 FP inh 55 | PRMT1 confirm inactive
Cc1noc(C)c1C(=O)Nc1cccc(S(=O)(=O)N2CCOCC2)c1	none (no result: TLR4 MyD88 comp)
NS(=O)(=O)c1ccc(-c2ccc(/C=C3\NC(=S)NC3=O)o2)cc1	PRMT1 FP inh 53 (no result: TLR4 MyD88 comp) | PRMT1 confirm 27
O=C1NC2c3c(Cl)sc(Cl)c3C(=O)C2O1 (stereo not given)	none (no result: TLR4 MyD88 comp)
CC(NC(=O)C1CCCN1C(=O)OC(C)(C)C)C(=O)OCc1ccccc1 (stereo not given)	none (no result: TLR9-MyD88 block, TLR4 MyD88 comp)
COc1cc2c(cc1OC)C(C(=O)Nc1ccc(F)c(Cl)c1)CC(=O)N2 (stereo not given)	none (no result: TLR4 MyD88 comp)
O=C1C(=Cc2ccccc2O)SC(=S)N1CCCN1CCOCC1	PRMT1 FP inh 68 (no result: TLR4 MyD88 comp) | PRMT1 confirm 83
COc1cc(OC)c(C=CC(=O)c2ccccc2O)c(OC)c1	none (no result: TLR4 MyD88 comp)
O=c1[nH]cc(C(F)(F)F)cc1NS(=O)(=O)c1ccccc1[N+](=O)[O-]	none
O=C(O)CCC(=O)Nc1ccc(N2CCCCCC2)cc1	PRMT1 FP inh 31 | PRMT1 confirm inactive
O=C(Nc1cccc(C(=O)O)c1)/C(=C\c1ccco1)NC(=O)c1ccc(Br)o1	PRMT1 FP inh 34 (no result: TLR4 MyD88 comp) | PRMT1 confirm inactive
COc1ccc(O)c(CN2CCCC(N3CCc4ccccc4C3)C2)c1 (stereo not given)	none (no result: TLR4 MyD88 comp)
CCCCOC(=O)c1ccc(NC(=O)COC(=O)CSc2nc(C)cc(C)n2)cc1	none
CCOC(=O)C1=C(C)Nc2nc(=S)[nH]n2C1c1ccc(Cl)cc1 (stereo not given)	PRMT1 FP inh 28.7 | PRMT1 confirm 24.8
O=C(NC1CCCCCC1)C1CCN(C(=O)c2cccc(Cl)c2)CC1	none (no result: TLR4 MyD88 comp)
COc1ccccc1NC(=O)CSC(N)=O	PRMT1 FP inh 81 | PRMT1 confirm 93
CCN1/C(=C/C=C/C=C/C=C/c2sc3ccccc3[n+]2CC)Sc2ccccc21	PRMT1 FP inh 53 (no result: TLR4 MyD88 comp) | PRMT1 confirm 23
CC[C@]12c3[nH]c4cc(-c5ccco5)ccc4c3CCN1C(=O)[C@@H](CC(=O)NC/C=C(\C)CCC=C(C)C)C[C@@H]2C(=O)N1CCN(C(=O)c2ccco2)CC1	none (no result: PRMT1 FP inh, rCAG RNA binder, TLR4 MyD88 comp)
O=C(CCN1CCN(c2ccccc2)CC1)c1ccc(Cl)cc1	none (no result: TLR4 MyD88 comp)
O=C(NN1CCOCC1)c1ccccc1	none (no result: TLR4 MyD88 comp)
Cc1sc2ccccc2[n+]1CC(=O)O	PRMT1 FP inh 48 (no result: TLR4 MyD88 comp) | PRMT1 confirm 54
CCCc1cc(=O)[nH]c(SCC(=O)Nc2ccc(N3CCCCC3)cc2)n1	PRMT1 FP inh 49 (no result: TLR4 MyD88 comp) | PRMT1 confirm inactive
O=C(NC1CCN(Cc2ccccc2)CC1)c1cccc(S(=O)(=O)Nc2ccc(SC(F)F)cc2)c1	PRMT1 FP inh 41 (no result: TLR4 MyD88 comp) | PRMT1 confirm 58
CC(C)OC(=O)c1ccc(NC(=O)c2ccccc2)cc1	none
Cc1sc2nc(CSCC(=O)NC3(C#N)CCCCC3)[nH]c(=O)c2c1C	PRMT1 FP inh 25 (no result: TLR4 MyD88 comp) | PRMT1 confirm inactive
Cc1nc(NS(=O)(=O)c2ccccc2)sc1NC(=O)Nc1ccccc1	none
CN(C(=O)CNC(=O)c1ccccc1OCC(=O)Nc1ccc(I)cc1)c1ccccc1	PRMT1 FP inh 31 (no result: ABHD5 PLIN5 PPI, NOD2-RIPK2 inh, TLR9-MyD88 block, TLR4 MyD88 comp) | PRMT1 confirm inactive
CCN1CCc2nc(N)sc2C1	PRMT1 FP inh 45 | PRMT1 confirm 22
S=c1[nH]c(-c2ccccc2)cn1/N=C/c1ccc(Br)cc1	none
C[C@H](CO)N1C[C@H](C)[C@@H](CN(C)S(=O)(=O)c2ccccc2)Oc2c(NC(=O)NC3CCCCC3)cccc2C1=O	none (no result: TLR4 MyD88 comp)
O=C1CC(N2CCCCCC2)C(=O)N1c1ccc2c(c1)OCO2 (stereo not given)	PRMT1 FP inh 69 | PRMT1 confirm 35
S=c1[nH]nc(COc2ccccc2)n1/N=C/c1ccc(Cl)c(Cl)c1	none (no result: TLR4 MyD88 comp)
O=C(O)CCCCN1C(=O)C=CC1=O	PRMT1 FP inh 76.8 (no result: ABHD5 PLIN5 PPI, NOD2-RIPK2 inh, TLR9-MyD88 block, TLR4 MyD88 comp) | PRMT1 confirm 95.0
O=C(Nc1cccc(F)c1)/C(=C/c1ccco1)NC(=O)c1ccco1	PRMT1 FP inh 30 (no result: TLR4 MyD88 comp) | PRMT1 confirm inactive
Nc1nc(C(=O)N2CCOCC2)nn1S(=O)(=O)c1ccc(Cl)cc1	none
NC(=O)c1ccccc1NC(=O)CSC1=NCCS1	PRMT1 FP inh 27 (no result: TLR4 MyD88 comp) | PRMT1 confirm 53
COCC(C)NC(=O)CSc1nc2ccccc2n1CCc1ccccc1 (stereo not given)	none
Cc1ccc(-c2nn(-c3cccc(F)c3)cc2CN(Cc2nccn2C)C(C)C)o1	PRMT1 FP inh 41 | PRMT1 confirm inactive
CC(=O)C1=C(O)C(=O)N(CCc2c[nH]c3ccccc23)C1c1ccc(C)cc1 (stereo not given)	none
NC(=O)SCC(=O)Nc1ccccc1C(=O)O	PRMT1 FP inh 37 (no result: TLR4 MyD88 comp) | PRMT1 confirm 81
S=c1[nH]nc(Nc2cccc3ccccc23)s1	PRMT1 FP inh 55 (no result: TLR9-MyD88 block, TLR4 MyD88 comp) | PRMT1 confirm 42
O=C(O)c1ccc(Cn2cc(/C=C\[N+](=O)[O-])c3ccccc32)o1	none (no result: TLR4 MyD88 comp)
CCCNC(=O)Cn1nc(C)n2c(cc3cc(F)ccc32)c1=O	none (no result: TLR4 MyD88 comp)
CCN1CCCC1CNC(=O)Cn1nc(C)n2c(cc3cc(F)ccc32)c1=O (stereo not given)	PRMT1 FP inh 33 (no result: TLR4 MyD88 comp) | PRMT1 confirm inactive
Cc1ccc(S(=O)(=O)Nc2nc3ccccc3nc2NCc2ccco2)cc1	ABHD5 PLIN5 PPI 25, PRMT1 FP inh 33 | PRMT1 confirm inactive
